Hit rate of the full screen: of about 69,000 compounds, about 8,600 (12%) showed an effect of 50% or more. Shown is part of a subset that was picked to be rich in strong results.

This assay has as its system Plasmodium berghei. The assay is described as follows: Screen against P. berghei liver stage (PbLuc), transformed with Luciferase, at 10uM. Particulars: tested at 10 uM. In kind it is functional, HepG2.
On to `Cc1cc(C)n(CC2CN(CC(=O)Nc3cccnc3)CCO2)n1` (stereo not given), for which the INHIBITION is -14.3%. The figure for `CNc1cccc(C2CCCN(C(=O)c3coc(C)n3)C2)n1` (stereo not given) is 41.2%. In the case of `CC(Cn1ccnc1)NC(=O)N1CCCN(Cc2cccs2)CC1` (stereo not given), the INHIBITION is given as 21.5%. The figure for `c1n[nH]cc1CCCN1CCC(OC2CCCCC2)CC1` is 11.8%. Next, `CC(C)CC(=O)N1CCN(c2cc(N(C)C)cnn2)CC1`: 22.2%; `Cc1cn(CC(=O)N(C)Cc2cccc3ncccc23)c(=O)[nH]c1=O`: -12.8%; `CC1CCN(CCNC(=O)c2sccc2C2CC2)CC1`: 81.5%.

Consider `Cc1occc1C(=O)N1CCO[C@H]2[C@H](OCc3ccccn3)CC[C@@H]21`, for which the INHIBITION is given as 30.3%. With `Cn1nc(Cn2ccnc2)c2c1CN(Cc1ccoc1)C2`, the INHIBITION is -9.42%. As to `COCCOCC1(CNC(=O)c2ccc(OC)cc2)C[C@@H](O)[C@@H](O)C1` (stereo not given in full), the INHIBITION stood at 50.6%.

Regarding `CCn1cc(CN2CCCN(C(=O)c3ccc(C)nc3)CC2)cn1`, the INHIBITION is recorded as -47.6%.

Consider `CN1CC(c2ccccc2)CC12CCN(C(=O)c1ccc(Cl)cc1)CC2` (stereo not given), for which the INHIBITION is given as 37.6%. On to `Cc1ccc([C@H]2CN(C(=O)CC3CCC3)C[C@@H]2N)o1`, for which the INHIBITION is listed as -92.8%.

As for `Cc1nc(-c2ccccc2)nc2c1CCN(Cc1nccn1C)CC2`, the INHIBITION is listed as 75.6%. Regarding `CCC(Nc1nc(C)nc2onc(C)c12)c1cccs1` (stereo not given), the INHIBITION amounted to 79.9%. The figure for `CN(Cc1nc2c(cnn2C)c(=O)[nH]1)Cc1ccco1` is -5.07%; for `O=C1N(CC2CC2)CCCC1(O)CN1CCc2[nH]ncc2C1` (stereo not given) it is 79.1%; for `Fc1ccc(OCCNC2CCN(Cc3ccncc3)CC2)c(F)c1` it is 61.3%. As for `O=C(NCCSCc1ccco1)c1ccc(N2CCOCC2)cc1`, the INHIBITION worked out at 17.7%. Take `O=C(Cn1cc(-n2cccc2)cn1)NCC(F)(F)F`: the INHIBITION was found to be 6.83%. In the case of `Cn1cc(CCC(=O)N2CCN(Cc3ccncc3)CC2)cn1`, the INHIBITION is recorded as 27.1%. The figure for `Cc1cc(C(=O)NCCN2CCCCC2)nn1C(C)(C)C` is -22.3%; for `Cc1csc([C@@H]2C[C@@H]3CCN(C(=O)c4ccnnc4)C[C@H]3O2)n1` it is -19%. Turning to `O=S(=O)(C1CC1)N1CCC2(COCc3cnc(-c4cccnc4)nc32)C1` (stereo not given), the INHIBITION came out at 32.1%. `Cc1cnn(CC(C)NCc2cc(=O)n3ccccc3n2)c1` (stereo not given): the INHIBITION is 89.6%. On to `Cc1ncsc1CN1C[C@@H]2COC[C@]2(C(=O)NC2CC(F)(F)C2)C1`, for which the INHIBITION is 32.1%. For the compound `CN(CCCc1ccccc1)C(=O)CCc1nc(-c2nnc[nH]2)no1`, the INHIBITION is on record as 22%. For `CCN1CCCC1CN(Cc1cc[nH]n1)CC1CCN(CCOC)CC1` (stereo not given), the INHIBITION came out at 45%. Regarding `COc1ccc(OCC2CCCN(c3nc(CO)cs3)C2)cc1` (stereo not given), the INHIBITION was determined as -3.43%. Consider `CC(CNS(=O)(=O)c1cccc(Cl)c1)N1CCN(C)CC1` (stereo not given), for which the INHIBITION was 46.4%.

In the case of `CCOc1c(OC)cc(C=Cc2ncc(C(=O)NC)s2)cc1OC`, the INHIBITION is recorded as 52.6%. On to `CN(C)CC1(O)CCCN(Cc2ccccc2OCC(=O)N(C)C)C1` (stereo not given), for which the INHIBITION stood at 47.6%. With `OCC(O)CN(CCN1CCOCC1)Cc1ccco1` (stereo not given), the INHIBITION came out at 43.9%. For `O=C(Nc1cccnc1)[C@@H]1CCO[C@@H]2CCN(Cc3cccnc3)C[C@@H]21`, the INHIBITION is given as 12.7%. Next, `CN(CC(C)(CO)CO)C(=O)Nc1cc(F)cc(F)c1`: 18.9%; `Cc1ccc(S(=O)(=O)Nc2ccc(N3CCSCC3)c(C(=O)O)c2)s1`: 43.9%. Next, `Cn1cc(C(O)CNC(=O)Nc2cc(F)ccc2-n2cccn2)cn1` (stereo not given): 23.4%.

For the compound `Cc1cc(N(C)C)nc(C2(C)CCCN2CC(N)=O)n1` (stereo not given), the INHIBITION was 18.8%. The figure for `Cc1cnc(N2CCN(C(C)C(N)=O)CC2)nc1` (stereo not given) is 19%; for `CCOC(=O)NC1CCCN(Cc2ccc(-n3cncn3)c(C)c2)C1` (stereo not given) it is -1.35%; for `COc1ccc(OC)c(CNc2c(O)c(=O)c2=O)c1` it is 47.4%.

In the case of `CCNc1nc(-c2cccnc2)c(-c2ccnc(N3CCCC3)n2)s1`, the INHIBITION stood at 48.6%. Take `Cc1noc(CCNC(=O)NCc2ccc(OC3CCCC3)cc2)n1`: the INHIBITION is listed as -33.4%.

Regarding `COc1ccc(CN2C[C@@H]3CN(Cc4ccncc4)C[C@@H]3C2=O)cc1`, the INHIBITION is on record as -2.35%. `Cc1ccc(CN(C)Cc2nc3ccc(F)cc3[nH]2)cn1`: the INHIBITION came to 44.2%. Regarding `COCCN(Cc1ccccc1C)c1nc(C)nc2oc(C)nc12`, the INHIBITION is recorded as 74%. Next, `CCc1nc(CCNC(=O)Nc2cccc(C(=O)NC)c2C)cs1`: -12.5%; `COCC(=O)NCCC(=O)N1CCN(S(=O)(=O)c2cccc(Br)c2)CC1`: 63.8%; `CCS(=O)(=O)CCSc1ccc(Cl)cc1`: 18.6%.

For `Cc1cccc(Nc2cc(C)nc(C3CCN(C(C)C)C3)n2)n1` (stereo not given), the INHIBITION is reported as 60.9%. With `CN(Cc1n[nH]c2c1CCC2)C(=O)c1cccc(CCC(C)(C)O)c1`, the INHIBITION stood at 68.5%. As to `CC(C)c1cc(C(=O)N2CCN(Cc3ccco3)CC2)n[nH]1`, the INHIBITION worked out at 14.3%. The figure for `CC(C)n1cc(CN2CCCN(C(=O)CN3CCCC3=O)CC2)cn1` is 33.7%; for `Cc1cc(C)n(CCNCc2cc(-c3ccccc3)c[nH]c2=O)n1` it is 7.43%. Next, `Cc1ccc(CNC(=O)N(C)Cc2cnn(C)c2)s1`: 25.5%. `COCc1ccccc1C(=O)N(C)Cc1ncc(C)c(OC)c1C`: the INHIBITION is listed as 50.1%. As for `CC(NCC1=Cc2cc(Cl)ccc2OC1)c1nnc2n1CCCC2` (stereo not given), the INHIBITION was found to be 0.139%. Take `CC(=O)N1Cc2ccccc2CC2(CCCCN2C)C1` (stereo not given): the INHIBITION was determined as 42.4%.

`COc1ccc(NC(=O)N(CCO)Cc2ccsc2)c(OC)c1`: the INHIBITION was determined as 5.85%. On to `CNC(=O)c1cc(C)n(-c2ccccc2)n1`, for which the INHIBITION was 36.2%. The figure for `N#CC1(C(=O)N2CCCN(c3nccs3)CC2)CCCC1` is 7.305%. For `Cc1ccc(CN(CCN(C)C)Cc2c(C)nc3sccn23)o1`, the INHIBITION turned out to be 27.675%.

On to `OCC1(CNC2CCc3cc4c(cc32)OCCO4)CC1` (stereo not given), for which the INHIBITION stood at -122%.

In the case of `O=C(NC1(c2nnn(CC3CC3)n2)CCCC1)c1ccccc1`, the INHIBITION is recorded as 42%. `Cn1nc(C2CCCN(Cc3ccc(F)cc3)C2)c2nccnc21` (stereo not given): the INHIBITION came out at 43.6%. Next, `Cc1noc(C)c1CNC(=O)N(C1CC1)C(C)c1ccco1` (stereo not given): 79.1%. As to `O=C(O)CCCC(=O)Nc1cnn(COc2ccc(F)cc2Cl)c1`, the INHIBITION is 4.52%. The figure for `COc1cc(CNCc2ccnc(N3CCCC3)c2)cc(OC)c1` is 59.6%; for `O=C(NCCN1CCCC1)c1nc2c(o1)CN(C(=O)c1cccnc1)C2` it is -42.8%; for `Cn1nccc1C(=O)N1Cc2cc(Cl)ccc2OC2(CCOCC2)C1` it is -0.902%. For the compound `O=C(NCCn1ccnc1)N1CCN(Cc2ccco2)CC1`, the INHIBITION is -37.7%. In the case of `Cn1cc(CN2C[C@@H]3COC[C@]3(CNC(=O)c3ccco3)C2)cn1`, the INHIBITION is reported as 52%. As for `COC(=O)CCNC(=O)c1cccc(C(=O)N(C)c2ccccc2)c1`, the INHIBITION is given as 43.4%.

With `O=C1CC2(CCN(Cc3ccccn3)C2)CN1c1cncnc1` (stereo not given), the INHIBITION is reported as -3.41%. The figure for `Cc1noc(C)c1CNC(=O)N1CCCC(C)CC1` (stereo not given) is -30.6%; for `Cc1ccc(CN(C)C(=O)CN2CC(n3cccn3)C2)o1` it is 28.4%.

Turning to `COc1cc(N2CCCC(c3nccn3Cc3cccnc3)C2)ncn1` (stereo not given), the INHIBITION was 2.69%. For `CCc1nnc(CN2CCN(CC(O)c3ccccc3)CC2)o1` (stereo not given), the INHIBITION is on record as -12.2%. The figure for `Cc1noc(C)c1CNCC1(COc2cccnc2)C[C@@H](O)[C@@H](O)C1` (stereo not given in full) is 27.5%; for `Cc1ccc(S(=O)(=O)N2CSCC2C(=O)NCC(F)(F)F)cc1C` (stereo not given) it is -27.9%. In the case of `Cc1ccc2cc(C(=O)N3CCCN(C)CC3)ccc2n1`, the INHIBITION stood at 48%. Next, `O=C(Nc1ccc(-c2csnn2)cc1)NC(CCO)C1CC1` (stereo not given): 6.11%; `Cn1c(=O)oc2ccc(NC(=O)N3CCOCC3)cc21`: 53.9%; `O=C(c1ccncc1)N1CCC(Cc2cnc3[nH]ccc3c2)CC1`: 33.7%. Take `CC(=O)NCC(=O)N1CCC2(CC1)NC(=O)CC2c1cccnc1` (stereo not given): the INHIBITION is on record as 34.6%.

As for `CC(C)CN1CCCC1c1ccc(C(=O)Nc2cccnc2)s1` (stereo not given), the INHIBITION is 89.6%. Consider `CC(C)NC(=O)CN1CCN(CC2CCOc3ccccc3C2)CC1` (stereo not given), for which the INHIBITION was determined as -19.8%. The figure for `Cc1ccc2nc(NCCCN3CCCCCC3=O)n(C)c(=O)c2c1` is 8.97%; for `CCC(=O)N1CCC2(C=C(C(=O)N(C)C)c3ccccc32)CC1` it is 53%.

On to `CCn1cnnc1CNC(=O)N1CCN(c2nc(C)c(C)s2)CC1`, for which the INHIBITION is listed as 60.5%.

With `CN(c1ccc(C(=O)NCCCN2CCCC2)c(Cl)c1)S(C)(=O)=O`, the INHIBITION was found to be 40.9%. The figure for `CCCS(=O)(=O)N1C[C@@H]2COC[C@@H](Cc3nc(C)no3)[C@@H]2C1` is 61.9%.

Take `Cc1cc2ccccc2n1CC(=O)NC(C)C(=O)N1CCOCC1` (stereo not given): the INHIBITION turned out to be -7.83%.

For `CC(c1ccncc1)n1cc2nc(N(C)C)[nH]cc-2c1=O` (stereo not given), the INHIBITION was found to be -27.5%. On to `Cc1ccc(CN2CC[C@H](O)[C@@H](n3ccc(=O)[nH]c3=O)CC2)cc1`, for which the INHIBITION is on record as 37.6%. Next, `c1cc(COc2ccc(CNC3CCc4ncnn4C3)cc2)ccn1` (stereo not given): -1.76%; `CC(C(=O)N1CCC(Cc2ccc(F)cc2)CC1)n1ccnc1` (stereo not given): 32.8%; `COc1ccccc1OCC(=O)NS(=O)(=O)c1ccc(C)s1`: 25.1%. The figure for `CC(=O)c1ccc(OCC(=O)NS(=O)(=O)c2cccnc2)cc1` is 35.9%; for `Cc1cc(Oc2ccccc2F)nc(C2CCCCN2)n1` (stereo not given) it is 10.9%.

`COc1ncc(NS(=O)(=O)c2ccc(F)c(F)c2)c(OC)n1`: the INHIBITION is 11.6%. `CSc1ccccc1-n1ccnc1-c1cn(C2CCNCC2)nn1`: the INHIBITION is reported as 3.96%.

Consider `CN(C)C(=O)CNS(=O)(=O)c1cc(Br)ccc1F`, for which the INHIBITION is on record as 42.4%.

Take `CC1(C)Cc2nc(C(C)(C)C)ncc2C(NC(=O)CN)C1` (stereo not given): the INHIBITION is 36.8%. Regarding `CCN1CCn2c(C)cnc2C12CCN(C(=O)N(C)C)CC2`, the INHIBITION was -18.4%. Regarding `COc1cccc(COCC(=O)N2CCCCCC2)c1`, the INHIBITION came out at -51.075%. With `CC(C)N(C)Cc1nnc2n1CCN(Cc1ccncc1)CC2`, the INHIBITION is reported as 1.28%.

Regarding `Cc1noc(CCCC(=O)N(CCC(=O)O)Cc2ccc(F)c(F)c2)n1`, the INHIBITION is on record as -13%. Next, `COc1cc(C)ccc1OCc1nc(C(=O)N2CCCNC(=O)C2)co1`: 63.8%. The figure for `CCc1nc(NCCCn2cccn2)c2c(n1)c(C)nn2C` is 10.3%.
